Compounds with a hit are over-represented: about 6.9% of the library has one in this group of screens.
KB-3-1 cytotox = qHTS assay for MDR1-selective chemotherapeutics: Primary screen using the parental adenocarcinoma cell KB-3-1 | KB-3-1 viability, CellTiter-Glo ATP luminescence, 72 h | AID 1347075, 2019 | 400,000 compounds, 1.4% hits | Potency, µM (titrated, usually from 46.1 µM), usual class: cytotoxic; further: nearly all actives have a fitted effect of over 60% in size
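Using CellTiter-Glo luminescence, growth of non-resistant KB-3-1 adenocarcinoma cells is assessed 72 h after pin-tool compound addition at 37 °C. Normalized responses across the concentration series yield fitted curves.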
S-ASM inh = Inhibitors of Secretory Acid Sphingomyelinase (S-ASM): qHTS; Sphingomyelin phosphodiesterase (Homo sapiens), P17405; placental ASM, HMU-PC fluorogenic substrate, 60 min; Potency, µM (titrated, usually from 57.5 µM), hits mostly inhibitors; 340,000 compounds, 0.006% hits; AID 504937, 2011
Target sequence (P17405 47-631 limits assumed): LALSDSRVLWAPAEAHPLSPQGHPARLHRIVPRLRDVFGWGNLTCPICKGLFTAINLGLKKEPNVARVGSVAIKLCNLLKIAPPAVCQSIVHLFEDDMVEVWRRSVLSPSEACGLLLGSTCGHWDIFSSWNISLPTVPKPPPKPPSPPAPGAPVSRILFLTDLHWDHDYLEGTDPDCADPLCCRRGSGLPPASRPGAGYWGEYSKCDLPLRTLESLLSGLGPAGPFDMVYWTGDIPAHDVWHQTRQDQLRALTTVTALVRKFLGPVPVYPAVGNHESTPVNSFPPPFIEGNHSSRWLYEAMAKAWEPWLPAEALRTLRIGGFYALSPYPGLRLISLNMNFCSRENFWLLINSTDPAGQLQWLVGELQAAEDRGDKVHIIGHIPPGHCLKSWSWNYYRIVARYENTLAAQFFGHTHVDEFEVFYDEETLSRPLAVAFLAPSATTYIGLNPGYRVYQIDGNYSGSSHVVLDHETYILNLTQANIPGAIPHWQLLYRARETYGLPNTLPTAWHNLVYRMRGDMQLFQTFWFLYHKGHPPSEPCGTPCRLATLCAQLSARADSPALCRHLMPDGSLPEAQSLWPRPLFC
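Human placenta-derived ASM preincubated with compound 10 min at room temperature, then reacted with 9 uM (final) fluorogenic HMU-PC substrate for 60 min at 37 C. Stop solution raises pH to 10; fluorescence read at Ex 386/Em 447 nm.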
Giardia killer = Small Molecules that selectively kill Giardia lamblia: qHTS; Giardia lamblia trophozoite viability; activity change, % at 7.66 µM, hits read low; 340,000 compounds, 0.15% hits; in the data active means activity change below about -80%; inconclusive means between about -30% and that limit;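 further: parasites exposed to compound for two days anaerobically before the ATP read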
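Media and compound were dispensed first, then trophozoites at 100 cells/well; plates sat 48 hrs at 37 deg C without oxygen before ATP luminescence reagent was added and read after 15-30 min at room temperature.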
KB-V1 cytotox = qHTS assay for MDR1-selective chemotherapeutics: Primary screen using the drug-selected MDR subline cells KB-V1; KB-V1 MDR cells viability, CellTiter-Glo, 72 h; Potency, µM (titrated, usually from 46.1 µM), usual class: cytotoxic; 400,000 compounds, 3.4% hits; AID 1347076, 2019; further: nearly all actives have a fitted effect of over 60% in size
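Compound-treated KB-V1 multidrug-resistant cells, 72 h, 37 degrees C; viability by CellTiter-Glo. Fitted qHTS curves give the values.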
SW480 rerep = A quantitative high throughput screen for small molecules that induce DNA re-replication in SW480 colon adenocarcinoma cells | 340,000 compounds, 1.8% hits | Potency, µM (series often up to 46.1 µM), hits mostly activators | SW480 DNA re-replication, Hoechst DNA content imaging, 48 h | AID 624297, 2012; further: nearly all actives have a fitted effect of over 55% in size
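Cells (250 per well) received 23 nL compound or DMSO by pin tool and were kept 48 hr at 37 C, 5% CO2. Nuclei were then stained with Hoechst for 40 min and scanned for DNA content.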
MCF10A rerep = A quantitative high throughput screen for small molecules that induce DNA re-replication in MCF 10a normal breast cells; MCF 10A DNA re-replication, Hoechst nuclear intensity, 48 h; Potency, µM (series often up to 46.1 µM), usual class: activators; 350,000 compounds, 2.9% hits; AID 624296, 2012; further: nearly all actives have a fitted effect of over 50% in size
A number is an active result; - = inactive; ? = inconclusive; . = not tested or not shown; [ ] = dose if it differs, or a comment. Unless noted, the call rests on the fitted dose curve; in most records, active means well fitted curve in the direction sought with a large enough effect; inconclusive means small, poorly fitted or top-dose-only effect, or another doubt; inactive means no such curve, though single readings can be large; an effect the other way counts as inactive or inconclusive.

SMILES | KB-3-1 cytotox | S-ASM inh | Giardia killer | KB-V1 cytotox | SW480 rerep | MCF10A rerep
Cc1cc(C)c2c(N)c(C(=O)Nc3ncc(C)s3)sc2n1 | - | - | -108 | ? | ? | 9.2µM
O=C(C[n+]1ccc2ccccc2c1)c1ccc(NC(=O)c2ccccc2)cc1 | 21µM | - | - | - | - | -
CCOc1ccc(C(=O)OCC(=O)c2c(N)n(C)c(=O)n(C)c2=O)cc1OCC | - | - | - | - | - | -
Cc1cccc(C)c1OCC(=O)N/N=C/c1ccc2c(c1)OCO2 | ? | - | - | 5.2µM | ? | 5.8µM
N#Cc1c(-c2ccccc2)c(-c2ccccc2)nn(CC(=O)NNC(=O)Nc2ccc(Cl)c(Cl)c2)c1=O | ? | - | - | - | ? | ?
COc1ccc(Cn2c(=O)c3cccnc3n(Cc3cccc(F)c3)c2=O)cc1 | - | . | . | - | . | .
CCCCc1nn2c(=O)cc(COC(=O)c3ccc(NC(=O)c4cccc(OC)c4)cc3)nc2s1 | - | . | . | ? | . | .
Cc1cccc(Cn2c(NCCO)nc3c2c(=O)n(C)c(=O)n3C)c1 | ? | - | - | 4.11µM | - | -
COc1ccc(CCC(=O)NCCc2csc(-c3ccc(C(F)(F)F)cc3)n2)cc1 | - | . | . | - | . | .
Nc1nc(=O)n(C2CCCO2)cc1Br (configuration not stated) | - | - | - | - | - | -
CCOC(=O)[C@]12CCCC=C1N(CCC1=CCCCC1)C(=O)[C@H](CC(=O)NCC13CC4CC(CC(C4)C1)C3)C2 | ? | . | . | 18µM | . | .
COc1ccc(-c2nnc(SCC(=O)c3[nH]c(C)c(C(C)=O)c3C)o2)cc1 | - | - | - | ? | - | -
CC(C)N1CCc2c(sc(NC(=O)c3cc(-c4cccs4)nc4ccccc34)c2C(N)=O)C1 | ? | - | - | - | ? | 18µM
COc1cc2[nH]c(C)c(-c3ccccc3)c(=O)c2cc1Cl | ? | . | . | - | . | .
Cn1c(NCc2cccnc2)nc2c1c(=O)n(Cc1ccccc1F)c(=O)n2C | ? | - | - | 14.6µM | - | -
CCN(CC)S(=O)(=O)c1cc(C(=O)NC2CCCCC2)ccc1C | - | - | - | 13µM | - | -
CN=c1sc(C(=O)Nc2ccccc2)c(C)n1C | - | - | - | - | - | -
COc1ccccc1NS(=O)(=O)c1ccc(-c2cnc(C3CC3)o2)cc1 | 1.03µM | - | - | ? | - | ?
CCN1CCOC(=O)C1CC(=O)Nc1cccc(OC)c1 (configuration not stated) | - | . | . | ? | . | .
Cc1ccc(C2(CCNS(=O)(=O)c3ccc(C)cc3)CCOC(C(C)C)C2)cc1 (configuration not stated) | ? | - | - | 3.66µM | - | ?
O=c1c2ccccc2nc(/C=C/c2cccc([N+](=O)[O-])c2)n1CCO | - | - | - | ? | - | -
FC(F)(F)c1cccc(Cn2nnnc2-c2cc(Cl)cc(Cl)c2)c1 | - | - | - | - | - | -
NS(=O)(=O)c1ccc(NC(=O)CSc2nc3c(cnn3-c3ccccn3)c(=O)[nH]2)cc1 | - | - | - | - | - | -
O=C(CN(CC1CCCO1)C(=O)CNS(=O)(=O)c1ccc(F)cc1)NC1CCCCC1 (configuration not stated) | - | - | - | - | - | -
CCSc1nnc(NC(=O)C2CCN(C(=O)c3ccc(F)cc3)CC2)s1 | - | - | - | 21µM | - | -
SMILES | KB-3-1 cytotox | S-ASM inh | Giardia killer | KB-V1 cytotox | SW480 rerep | MCF10A rerep
COCc1cc(C)nc2sc(C(=O)Nc3ccccc3Br)c(N)c12 | - | - | - | - | 1.8µM | ?
CN(C)S(=O)(=O)Oc1ccsc1C(=O)Nc1cccc(Cl)c1 | ? | - | - | 20.6µM | - | -
CC1=NN(C(N)=S)C(=O)C1N=Nc1ccccc1Cl (configuration not stated) | - | - | ? | - | 8.2µM | ?
CCOC(=O)c1ccc(NC(=O)Nc2ccc(Cl)cn2)cc1 | - | - | - | - | - | -
COc1cccc(-c2csc(N3CCN(C(=O)Nc4ccccc4Cl)CC3)n2)c1 | - | ? | - | - | - | -
Cc1oc2ncn(C)c(=O)c2c1C(=O)NC(C)c1ccccc1 (configuration not stated) | - | . | . | - | . | .
Cc1cccc(N2C(=O)CCSC23C(=O)N(Cc2ccc(F)cc2)c2ccccc23)c1 (configuration not stated) | - | . | . | - | . | .
Cc1cccc(C)c1-n1nnnc1-c1nc2cc3ccccc3cc2[nH]c1=O | 1µM | . | . | 6.5µM | . | .
COc1ccc(C2=Nn3c(nnc3-c3ccccc3Cl)SC2)cc1OC1CCOC1 (configuration not stated) | 13µM | - | - | ? | ? | ?
COC(=O)[C@]12CCCCC=C1N(Cc1cccc3ccccc13)C(=O)[C@H](CC(=O)NCc1cccs1)C2 | ? | . | . | 16µM | . | .
COC(=O)c1ccc(/C=C/c2c(-c3ccsc3)oc3ccc(N4CCOCC4)cc23)cc1 | ? | - | - | - | - | 5.8µM
CCOC(=O)[C@]12CCCC=C1N(Cc1ccc3c(c1)OCO3)C(=O)[C@H](CC(=O)NCc1cccc3ccccc13)C2 | - | . | . | ? | . | .
Cc1ccc2nc(-c3ccc(NS(=O)(=O)c4ccc(F)cc4)cc3)sc2c1 | - | - | - | - | ? | 14.6µM
COc1ccc(-c2cc(C3CCN(C(=O)OC(C)(C)C)CC3)[nH]n2)cc1 | ? | - | - | 13µM | - | -
CCOC(=O)N1CCC(NC(=O)CCc2c(C)nc3nc(C)nn3c2C)CC1 | - | - | - | - | - | -
COc1ccc(C(CCc2ccc(C)o2)NC(=O)Nc2ccc(OC)cc2OC)cc1 (configuration not stated) | - | - | - | 7.3µM | - | -
Cc1ccc(-c2ccnc(-c3ccc(O)cc3)n2)cc1 | - | - | - | ? | - | -
CN1CC[C@]23c4ccccc4N[C@H]1[C@]21CCN(C)[C@H]3Nc2ccccc21 | - | - | - | - | - | -
CCOC(=O)N1CCN(C(=O)C[C@@H]2C[C@@]3(C(=O)OCC)CCC=C3N(Cc3ccc(Cl)cc3Cl)C2=O)CC1 | - | . | . | 10µM | . | .
COC(=O)c1c(-c2ccc3ccccc3c2)csc1NC(=O)Cc1ccc(OC)c(OC)c1 | ? | - | - | 15µM | ? | ?
CCC1CCCCN1C(=O)COC(=O)CSc1ccc(C(N)=O)cc1[N+](=O)[O-] (configuration not stated) | - | - | - | - | - | -
CS(=O)(=O)c1ccc2nc(NC(=O)C3CCCO3)sc2c1 (configuration not stated) | - | - | - | - | - | -
COC(=O)C/C(O)=C(/N=Nc1cccc(C(F)(F)F)c1)C(=O)OC | - | - | - | - | ? | 5.8µM
CCN(CC)C(c1ccc(C)cc1)c1nnnn1C1CCCCC1 (configuration not stated) | ? | - | - | 13µM | - | ?
